Source: PubChem BioAssay (Tox21)
Results filed as inconclusive are left out. Active and inactive are the calls of the source. Unless noted, calls follow the shape of the dose curve; as a rule, active = well fitted curve in the direction sought with a large enough effect in the repeat runs; inconclusive = weak or mixed curves; inactive = no such curve, though single readings can be large; an effect the other way counts as inactive or inconclusive.

How the values were obtained:
[1] = qHTS assay for small molecules that induce genotoxicity in human embryonic kidney cells expressing luciferase-tagged ATAD5 (AID 651632); also: nearly all actives have a fitted effect of over 15% in size
How it was run: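 Luminescent reporter readout, HEK293T ATAD5-luc line: 16 hr drug exposure (37C, 5% CO2) followed by Amplite, 30 min RT.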

[2] = qHTS assay for small molecules that induce genotoxicity in human embryonic kidney cells expressing luciferase-tagged ATAD5 - cell viability (AID 651634; calls by dose curve; also: nearly all actives have a fitted effect of over 25% in size; also: potency is read from the fitted curve at half-maximal effect)
How it was run: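 Viability read: CellTiter-Fluor fluorescence, 30 min at 37C. Cells: HEK293T, luciferase-tagged ATAD5. Exposure: 15.5 hr, 37C, 5% CO2, compound or DMSO vehicle.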

[3] = qHTS assay for small molecule disruptors of the mitochondrial membrane potential - cell viability (AID 720634; calls by dose curve;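 also: human HepG2 liver cancer cells; series mostly up to about 83 µM; nearly all actives have a fitted effect of over 20% in size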)
How it was run: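 HepG2, 1 hr compound, 37 C. ATP luminescence via CellTiter-Glo, 30 min RT, same well as m-MPI.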

[4] = qHTS assay to test for compound auto fluorescence at 590 nm (red) in HepG2 cells (AID 720674)
How it was run: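 1 hr compound incubation on HepG2 cells, 37 C, 5% CO2; plate read ex 540 nm / em 590 nm; intensities reported as Rose Bengal sodium equivalents.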

[5] = qHTS assay to test for compound auto fluorescence at 535 nm (green) in HepG2 cells (AID 720675)
[6] = qHTS assay to test for compound auto fluorescence at 460 nm (blue) in HEK293 cells (AID 720678)
How it was run: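 Blue read-out at excitation 405 nm and emission 460 nm follows overnight compound exposure of HEK293 cells at 37C in 5% CO2. Activity is given as auto fluorescence equivalency to triamterene.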

[7] = qHTS assay to test for compound auto fluorescence at 590 nm (red) in HEK293 cells (AID 720679)
How it was run: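 Red channel, Ex/Em 540/590nm; signal expressed as equivalency to Rose Bengal sodium. HEK293, 2,000 cells/well, 10% dialyzed FBS; 23 nL compound pinned after 4-5 hr attachment; overnight 37C/5% CO2 before reading.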

[8] = qHTS assay to test for compound auto fluorescence at 535 nm (green) in HEK293 cells (AID 720680)
[9] = qHTS assay to test for compound auto fluorescence at 535 nm (green) in HEK293 cell free culture (AID 720682)
How it was run: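 Each library compound, or DMSO control, is added by pintool to medium alone, comprising DMEM and 10% FBS. Emission at 535 nm following 485 nm excitation is quantified against fluorescein.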

[10] = qHTS assay to test for compound auto fluorescence at 590 nm (red) in HepG2 cell free culture (AID 720684)
How it was run: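 Plate contents were MEM with 10% FBS plus test compound or DMSO, no cells. Fluorescence was recorded with 540 nm excitation and 590 nm emission.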

[11] = qHTS assay to test for compound auto fluorescence at 460 nm (blue) in HepG2 cell free culture (AID 720685)
How it was run: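 Compound (23 nL) or DMSO pinned into cell-free MEM with 10% FBS; blue fluorescence read at 405/460 nm excitation/emission, expressed as auto-fluorescence equivalency to triamterene.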

[12] = qHTS assay to test for compound auto fluorescence at 535 nm (green) in HepG2 cell free culture (AID 720686)
[13] = qHTS assay to test for compound auto fluorescence at 460 nm (blue) in HepG2 cells (AID 720687)
How it was run: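 Blue-channel autofluorescence (Ex/Em 405/460 nm, triamterene-equivalent) was measured after 1 hr compound exposure at 37 C, 5% CO2. Cells were HepG2, plated overnight at 37 C in MEM plus 10% FBS.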

[14] = qHTS assay to identify small molecule antagonists of the glucocorticoid receptor (GR) signaling pathway - cell viability counter screen (AID 720693); also: nearly all actives have a fitted effect of over 55% in size; also: potency is read from the fitted curve at half-maximal effect
Aromatase (Homo sapiens) = Aromatase (Homo sapiens) (UniProt P11511); experiment: qHTS assay to identify aromatase inhibitors (AID 743083); also: series mostly up to about 70 µM; nearly all actives have a fitted effect of over 55% in size
[15] = qHTS assay to identify aromatase inhibitors - cell viability counter screen (AID 743084);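 also: cells stimulated with testosterone during compound exposure; nearly all actives have a fitted effect of over 55% in size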
[16] = biological target: Acetylcholinesterase (Homo sapiens) (UniProt P22303); experiment: Acetylcholinesterase (AChE) small molecule antagonists: colormetric cell-based qHTS assay (AID 1347395; calls by dose curve; also: nearly all actives have a fitted effect of over 30% in size)
How it was run: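 After overnight attachment at 37 C, SH-SY5Y cells get 30 min compound exposure; detection cocktail (acetylthiocholine, DTNB) then incubates 90 min at 37 C, and absorbance reflects AChE-generated thiocholine.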

[17] = biological target: Acetylcholinesterase (Homo sapiens) (UniProt P22303); experiment: Acetylcholinesterase (AChE) small molecule antagonists: enzyme-based qHTS assay (AID 1347397; calls by dose curve; also: nearly all actives have a fitted effect of over 55% in size); conditions: Potency: AChE enzyme activity inhibition; outcome: AChE enzyme activity inhibition
How it was run: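 Absorbance-based detection of thiocholine with DTNB served as the read-out. Recombinant human AChE was exposed to compound for 30 min at RT before a 10 min RT incubation with acetylthiocholine.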

[18] = biological target: Acetylcholinesterase (Homo sapiens) (UniProt P22303); experiment: Acetylcholinesterase (AChE) small molecule antagonists: fluorescence cell-based qHTS assay (AID 1347398; calls by dose curve; also: nearly all actives have a fitted effect of over 50% in size); conditions: Potency: AChE activity; outcome: AChE activity
How it was run: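 Fluorimetric cell-based assay: intact SH-SY5Y cells, 30 min compound preincubation at 37 C, acetylthiocholine substrate with thiol probe Thiolite Green, 40 min RT development, fluorescence 490/520 nm.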

[19] = biological target: Aryl hydrocarbon receptor (Homo sapiens) (UniProt P35869); experiment: qHTS assay to identify small molecule that activate the aryl hydrocarbon receptor (AhR) signaling pathway (AID 743085); also: nearly all actives have a fitted effect of over 15% in size; also: potency is read from the fitted curve at half-maximal effect
How it was run: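 Stably transfected human liver carcinoma cells (HG2L7.5c1; 20 DRE-firefly luciferase) were incubated 5 h, dosed, and kept 24 h at 37C. Agonism was scored from increased luciferase luminescence.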

Measured: Potency

Sequence of Acetylcholinesterase (Homo sapiens) (P22303 whole entry, looked up): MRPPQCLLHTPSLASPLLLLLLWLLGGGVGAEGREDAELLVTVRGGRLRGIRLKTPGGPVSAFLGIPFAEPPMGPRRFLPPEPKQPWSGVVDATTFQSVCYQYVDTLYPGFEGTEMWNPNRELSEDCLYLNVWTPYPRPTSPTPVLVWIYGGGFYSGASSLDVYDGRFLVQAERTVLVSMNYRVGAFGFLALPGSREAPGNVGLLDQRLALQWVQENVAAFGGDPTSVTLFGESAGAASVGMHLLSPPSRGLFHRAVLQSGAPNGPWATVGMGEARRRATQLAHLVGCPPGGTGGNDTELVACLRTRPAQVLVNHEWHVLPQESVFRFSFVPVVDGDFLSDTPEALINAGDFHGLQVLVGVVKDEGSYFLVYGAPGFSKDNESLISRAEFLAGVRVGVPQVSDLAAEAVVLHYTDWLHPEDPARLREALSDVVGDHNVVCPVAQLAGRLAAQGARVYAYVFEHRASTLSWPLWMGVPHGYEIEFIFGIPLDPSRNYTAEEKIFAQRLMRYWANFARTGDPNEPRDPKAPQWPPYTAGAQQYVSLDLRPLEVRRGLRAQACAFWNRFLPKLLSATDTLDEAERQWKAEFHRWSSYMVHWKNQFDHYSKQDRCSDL
Sequence of Aromatase (Homo sapiens) (P11511 whole entry, looked up): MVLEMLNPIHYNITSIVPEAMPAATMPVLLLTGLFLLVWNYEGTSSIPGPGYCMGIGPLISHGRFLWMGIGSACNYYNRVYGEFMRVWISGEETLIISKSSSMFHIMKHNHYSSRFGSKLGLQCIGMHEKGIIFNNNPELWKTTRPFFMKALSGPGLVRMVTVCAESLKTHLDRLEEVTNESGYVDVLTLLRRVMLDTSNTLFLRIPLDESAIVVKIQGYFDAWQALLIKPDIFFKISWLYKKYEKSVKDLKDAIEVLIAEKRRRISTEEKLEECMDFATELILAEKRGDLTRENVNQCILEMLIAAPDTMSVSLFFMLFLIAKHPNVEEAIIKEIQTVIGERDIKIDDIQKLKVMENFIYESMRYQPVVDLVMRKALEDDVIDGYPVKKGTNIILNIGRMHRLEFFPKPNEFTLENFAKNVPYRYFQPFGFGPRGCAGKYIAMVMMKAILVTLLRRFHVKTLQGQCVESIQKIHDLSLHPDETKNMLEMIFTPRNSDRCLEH
Sequence of Aryl hydrocarbon receptor (Homo sapiens) (P35869 whole entry, looked up): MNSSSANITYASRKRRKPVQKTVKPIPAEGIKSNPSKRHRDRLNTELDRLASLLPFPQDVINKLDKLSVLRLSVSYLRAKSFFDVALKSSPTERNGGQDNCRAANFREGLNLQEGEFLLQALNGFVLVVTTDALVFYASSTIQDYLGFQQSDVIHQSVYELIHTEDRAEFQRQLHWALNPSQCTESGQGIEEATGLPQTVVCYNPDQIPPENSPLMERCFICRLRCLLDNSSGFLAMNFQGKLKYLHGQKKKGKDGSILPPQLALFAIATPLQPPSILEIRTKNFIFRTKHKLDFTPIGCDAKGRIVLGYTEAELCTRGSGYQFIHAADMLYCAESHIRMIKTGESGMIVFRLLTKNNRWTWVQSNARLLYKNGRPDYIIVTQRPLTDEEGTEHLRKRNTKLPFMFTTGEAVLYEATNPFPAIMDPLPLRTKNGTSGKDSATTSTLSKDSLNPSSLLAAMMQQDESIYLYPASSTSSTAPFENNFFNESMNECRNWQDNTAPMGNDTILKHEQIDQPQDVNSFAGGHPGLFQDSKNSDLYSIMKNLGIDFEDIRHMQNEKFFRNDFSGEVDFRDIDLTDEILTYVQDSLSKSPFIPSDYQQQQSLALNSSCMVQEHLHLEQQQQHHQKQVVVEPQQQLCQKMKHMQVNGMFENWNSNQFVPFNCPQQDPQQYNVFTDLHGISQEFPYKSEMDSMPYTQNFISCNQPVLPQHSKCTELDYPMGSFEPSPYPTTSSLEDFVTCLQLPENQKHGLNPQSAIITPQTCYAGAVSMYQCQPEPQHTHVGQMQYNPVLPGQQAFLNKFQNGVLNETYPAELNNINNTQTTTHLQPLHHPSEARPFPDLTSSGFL

CCC(=O)O[C@@](Cc1ccccc1)(c1ccccc1)[C@@H](C)CN(C)C
not listed: Aromatase (Homo sapiens) | [15] | [16] | [17] | [18] | [19]
inactive: all other assays above

CCN(CC)C(=O)N[C@H]1C[C@@H]2c3cccc4[nH]cc(c34)C[C@H]2N(C)C1
not listed: [9] | [16] | [17] | [18] | [19]
inactive: all other assays above

CC(=O)O[C@H]1C[C@H](O[C@H]2[C@@H](O)C[C@H](O[C@H]3[C@@H](O)C[C@H](O[C@H]4CC[C@@]5(C)[C@H](CC[C@@H]6[C@@H]5C[C@@H](O)[C@]5(C)[C@@H](C7=CC(=O)OC7)CC[C@]65O)C4)O[C@@H]3C)O[C@@H]2C)O[C@H](C)[C@H]1O[C@@H]1O[C@H](CO)[C@@H](O)[C@H](O)[C@H]1O
active: [2] 168 nM | [14] 674 nM
not listed: [13] | [16] | [17] | [18] | [19]
inactive: all other assays above

C[C@]12C[C@H]3S[C@H]3C[C@@H]1CC[C@@H]1[C@@H]2CC[C@]2(C)[C@@H](O)CC[C@@H]12
not listed: [16] | [17] | [18] | [19]
inactive: all other assays above

C#CC(C)(O)CC (centres undefined)
not listed: [3] | [16] | [17] | [18] | [19]
inactive: all other assays above

C=CCCCCCCCCO
inactive: [16] | [17] | [18]

CCN(CC)CCO[C@H]1CC[C@@]2(C)C(=CC[C@@H]3[C@@H]2CC[C@]2(C)C(=O)CC[C@@H]32)C1
not listed: [6] | [16] | [17] | [18]
inactive: all other assays above

CC(C)NC[C@@H](O)COc1ccc(CC(N)=O)cc1
inactive: [16] | [17] | [18]

O=C1CCC(=O)O1
inactive: [16] | [17] | [18]

CCON=O
not listed: [13] | [16] | [17] | [18] | [19]
inactive: all other assays above

COC(=O)C1=C(C)NC(C)=C(C(=O)OCCN(C)Cc2ccccc2)C1c1cccc([N+](=O)[O-])c1 (centres undefined)
inactive: [16] | [17]

CN1CCN(C2=Nc3cc(Cl)ccc3Nc3ccccc32)CC1
inactive: [16] | [17]

CC(C)(C)c1cc(O)c(C(C)(C)C)cc1O
inactive: [16] | [17] | [18]

C[C@@H](Cc1ccccc1)NCCC(c1ccccc1)c1ccccc1
not listed: [4] | [6] | [9] | [16] | [17] | [18]
inactive: all other assays above

Cc1ccc(S(=O)(=O)NC(=O)NC2CCCCCCC2)cc1
inactive: [16] | [17] | [18]

CC(C)(C)NC(=O)[C@@H]1C[C@@H]2CCCC[C@@H]2CN1C[C@@H](O)[C@H](Cc1ccccc1)NC(=O)[C@H](CC(N)=O)NC(=O)c1ccc2ccccc2n1
inactive: [16] | [17] | [18]

F/C(COc1ccc2c(c1)[nH]c1ccccc12)=C1/CN2CCC1CC2
active: [19] 10600 nM
not listed: Aromatase (Homo sapiens) | [15] | [16] | [17] | [18]
inactive: all other assays above

C[C@]12CC[C@H]3[C@@H](CCC4=CC(=O)CC[C@@]43C)[C@@H]1CC[C@H]2O
not listed: [16] | [17] | [18]
inactive: all other assays above

CO[C@H]1[C@@H](O)C[C@H](O[C@H]2[C@@H](O)C[C@H](O[C@H]3[C@@H](O)C[C@H](O[C@H]4CC[C@@]5(C)[C@H](CC[C@@H]6[C@@H]5C[C@@H](O)[C@]5(C)[C@@H](C7=CC(=O)OC7)CC[C@]65O)C4)O[C@@H]3C)O[C@@H]2C)O[C@@H]1C
active: [2] 94.4 nM | [14] 756 nM
not listed: [9] | [16] | [17] | [18]
inactive: all other assays above

CN(C)CCCCCCN(C)C (tested in a mixture with another compound)
not listed: [1] | [9] | [16] | [17] | [18] | [19]
inactive: all other assays above
